Reference: PubChem BioAssay (NCI)
This is part of a sample that, as a whole, favours compounds with a hit. Of some 79,000 tested, about 15% had one in any assay. A number with no mark means an inactive call. Activity calls are given as the source filed them. Cut-off read from the data, not from the text of the source: active = growth inhibition above about 70%; inactive = the rest.

Legend:
[1] = NCI Yeast Anticancer Drug Screen. Data for the rad50 strain (AID 155);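 note: 0% = growth of vehicle-only cultures of the same strain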; details: S. cerevisiae rad50 strain growth inhibition, active compounds read high
In short: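 Genetically altered yeast (DNA repair pathway); compound treatment; growth inhibition vs vehicle ctrl.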

[2] = NCI Yeast Anticancer Drug Screen. Data for the mec2-1 strain (AID 157); details: S. cerevisiae mec2-1 strain, active compounds read high
In short: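 Yeast mec2-1 mutant treated with compound. Readout: growth inhibition vs vehicle controls.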

[3] = NCI Yeast Anticancer Drug Screen. Data for the sgs1 mgt1 strain (AID 161);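 note: 0% = growth of cultures given vehicle only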; details: S. cerevisiae sgs1 mgt1 strain, active compounds read high
In short: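 Inhibition of yeast growth, normalised to vehicle-treated controls, is reported for a strain bearing genetic alterations in DNA damage repair.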

[4] = NCI Yeast Anticancer Drug Screen. Data for the cln2 rad14 strain (AID 165);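 note: 0% = growth equal to vehicle treated cultures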; details: S. cerevisiae cln2 rad14 strain, active compounds read high
In short: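 cln2 rad14 yeast strain; compound exposure; growth inhibition read vs vehicle controls.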

[5] = NCI Yeast Anticancer Drug Screen. Data for the bub3 strain (AID 167); details: S. cerevisiae bub3 mutant strain, active compounds read high
In short: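 Yeast carrying a defined mutation is treated with each compound, and growth is compared with that of vehicle-exposed cells to give inhibition.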

[6] = NCI Yeast Anticancer Drug Screen. Data for the mlh1 rad18 strain (AID 175); details: S. cerevisiae mlh1 rad18 strain growth inhibition, active compounds read high
In short: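 Yeast w/ defined DNA-repair lesions; compound exposure; growth vs vehicle controls → % inhibition.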

[7] = at 5.0 µM (retest, dose inferred, filed as 0.5)
[8] = at 50.0 µM (retest, dose inferred, filed as 5.0)

Row | Compound | growth inhibition [1, 7] | growth inhibition [1, 8] | growth inhibition ([1]; at 50.0 µM) | growth inhibition [2, 7] | growth inhibition [2, 8] | growth inhibition ([2]; at 50.0 µM) | growth inhibition [3, 7] | growth inhibition [3, 8] | growth inhibition ([3]; at 50.0 µM) | growth inhibition [4, 7] | growth inhibition [4, 8] | growth inhibition ([4]; at 50.0 µM) | growth inhibition [5, 7] | growth inhibition [5, 8] | growth inhibition ([5]; at 50.0 µM) | growth inhibition [6, 7] | growth inhibition [6, 8] | growth inhibition ([6]; at 50.0 µM)
1 | [NH-]c1ccccc1[S-].[NH-]c1ccccc1[S-].[Zn] | 0% | 99% (active) | 99.3% (active) | 11% | 100% (active) | 99.6% (active) | 18% | 100% (active) | 102% (active) | 7% | 98% (active) | 96.3% (active) | 14% | 99% (active) | 99.4% (active) | 19% | 99% (active) | 99.2% (active)
2 | CCCCCCCCC(=O)NCCN(CCN)C(=O)CCCCCCCC | -82% | 97% (active) | 90.2% (active) | -43% | 98% (active) | 93.1% (active) | -33% | 97% (active) | 91.7% (active) | -24% | 98% (active) | 89.9% (active) | -47% | 97% (active) | 90.1% (active) | -68% | 97% (active) | 90% (active)
3 | Nc1ccc2c(SCCSc3c4ccccc4nc4cc(N)ccc34)c3ccccc3nc2c1 | 25% | 81% (active) | 56% | 20% | 62% | 33% | 28% | 76% (active) | 52.6% | 6% | 28% | -8.65% | 1% | -14% | -6.05% | 23% | 46% | 29.9%
4 | NC(N)=N/N=C/c1ccc([N+](=O)[O-])o1 | 11% | 22% | 66% | 4% | 13% | 49% | 3% | 16% | 70.2% (active) | 3% | 7% | 25.2% | 6% | 39% | 28.7% | 10% | 23% | 61.4%
5 | Cc1[nH]c2ccccc2c1/C=C1\C(=O)C2CCC1C2 (centres undefined) | -7% | 75% (active) | 95.4% (active) | -4% | 73% (active) | 34.6% | -6% | 92% (active) | 71.3% (active) | -4% | 38% | 45.4% | -16% | 80% (active) | 39% | -14% | 80% (active) | 86.9% (active)
6 | CC(C)C1(c2ccccc2)C(=O)c2ccccc2C1=O | -6% | 42% | 71.8% (active) | -7% | 50% | 77.5% (active) | -5% | 73% (active) | 84.7% (active) | 2% | 10% | 68.2% | -11% | 14% | 79.2% (active) | -8% | 37% | 46.1%
7 | C=CCNC(=O)NC1=CSC2=NC(=O)C3(NN12)c1ccccc1-c1ccccc13 | -1% | 50% | 76.7% (active) | -13% | 48% | 68.2% | -2% | 63% | 82.5% (active) | 0% | 83% (active) | 73.4% (active) | -6% | 66% | 76.4% (active) | -6% | 64% | 82.1% (active)
8 | CC(=O)OC1(c2ccccc2)N=C(c2ccccc2)N=C1c1ccccc1 (centres undefined) | 13% | 28% | 28.9% | 4% | 13% | 19.1% | 6% | 37% | 65.8% | 13% | 28% | 38.3% | 13% | 24% | 41.9% | 3% | 39% | 70.1% (active)
9 | C=C1C(=O)O[C@H]2[C@H](OC(C)=O)[C@@H](C)CCC/C(C)=C/CC[C@@]3(C)O[C@@H]3C[C@@H]12 | 14% | 99% (active) | 91.9% (active) | 17% | 99% (active) | 94.2% (active) | 20% | 98% (active) | 92.8% (active) | 3% | 95% (active) | 91.1% (active) | 3% | 98% (active) | 93% (active) | 22% | 99% (active) | 92.3% (active)
10 | O=C(Cc1ccc2c(c1)OCO2)c1ccc(O)cc1O | 6% | 84% (active) | 97.4% (active) | 1% | 93% (active) | 98.4% (active) | 9% | 85% (active) | 96.7% (active) | 6% | 84% (active) | 96.1% (active) | 10% | 90% (active) | 97.2% (active) | 5% | 88% (active) | 96.5% (active)
11 | CCC(=O)Sc1ccccc1C(=O)Nc1ccc(Cl)cc1 | 18% | 43% | 88.5% (active) | 28% | 64% | 92.9% (active) | 12% | 47% | 52.4% | 23% | 62% | 53.1% | 22% | 74% (active) | 56.4% | 29% | 65% | 85.2% (active)
12 | CCOC(=O)c1c(I)[nH]c(I)c1C | -1% | 11% | 30.3% | 0% | 5% | 10.2% | -1% | 14% | 22.2% | -1% | 3% | 10.6% | 4% | 3% | 38.5% | 2% | 9% | 42.3%
13 | O=C(O/N=C1/CCC/C1=C\c1ccccc1)c1ccccc1 | 33% | 97% (active) | 96.5% (active) | 46% | 99% (active) | 98.2% (active) | 78% (active) | 99% (active) | 98.8% (active) | 25% | 98% (active) | 97% (active) | 15% | 99% (active) | 96.3% (active) | 57% | 98% (active) | 98.3% (active)
